# Compound activity from PubChem BioAssay.
# MEKK3 PB1 HTS: modulators of MEKK3-MEK5 PB1 binding, primary screen, biochemical, wildtype MEKK3, multiplex bead flow cytometry, Alexa488-MEK5. bead-based flow cytometry, Alexa488-MEK5 binding to MEKK3; actives lie on both sides; 0 = blocked by unlabeled MEK5, 100 = vehicle. binding response (% of control), % at 10 µM. 290,000 tested, 1.4% active;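 active means binding response more than 3 SD above or below the average of its plate-row segment, actives on both sides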;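 further: Alexa488 bead fluorescence after subtracting the streptavidin-only scavenger bead signal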
# MEKK2 WT-MEK5: modulators of MEK5 binding to wildtype MEKK2, primary screen, biochemical, multiplex bead flow cytometry, Alexa488-MEK5; 290,000 tested, 1.1% active; binding response (% of control), % at 10 µM; Alexa488-MEK5 binding to MEKK2 WT; actives lie on both sides; in the data active means binding response below about 67% or above about 130%
# GRK2 inh: compounds blocking aptamer binding on GRK2 – biochemical, human GRK2, bead flow cytometry, HTS, primary screen | AID 488847, 2010 | FAM-aptamer displacement from GRK2 | Beta-adrenergic receptor kinase 1 (Homo sapiens), P25098 | inhibition of aptamer binding, % at 10 µM | 330,000 tested, 0.59% active;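 active means inhibition of aptamer binding above 40%, roughly 3 SD of noise, on plates passing a quality check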;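 further: median bead fluorescence of bound FAM aptamer so fluorescent compounds give negative values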
# MEKK2 mut-MEK5: MEK5 binding signal on mutant MEKK2 PB1, primary screen, biochemical, multiplex bead flow cytometry, Alexa488-MEK5. Alexa488-MEK5 binding to MEKK2 mutant. percent response, % at 10 µM. 290,000 tested, 0.35% active. AID 1530, 2009; in the data active means percent response above about 24%, passing the limit was not always enough
# MEKK2wt confirm: modulators of MEK5 binding to wildtype MEKK2, confirmation, biochemical, single concentration, multiplex bead flow cytometry; shares compounds with MEKK3 PB1 HTS; Alexa488-MEK5 binding to MEKK2 WT; actives lie on both sides; binding response (% of control), % at 10 µM; 5,900 tested, 2.4% active; AID 1892, 2009; in the data active means binding response below about 16% or above about 210%; inactive means in between
# MEKK2mut-MEK5: mutant MEKK2 PB1-MEK5 binding signal retest – biochemical, single concentration, multiplex bead flow cytometry, confirmation. Alexa488-MEK5 binding to MEKK2 mutant. shares compounds with MEKK3 PB1 HTS. AID 1893, 2009. percent response, % at 10 µM. 5,900 tested, 2% active; in the data active means percent response mostly above about 71%, no sharp cut-off; inactive means mostly below about 38%;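 further: higher means compound restores mutant binding toward wildtype level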
# MEKK3-MEK5 inh: MEKK3 wild-type PB1 binding to MEK5, inhibitors, confirmation, biochemical, bead multiplex flow cytometry, single concentration, wildtype | shares compounds with MEKK3 PB1 HTS | Alexa488-MEK5 binding to MEKK3; stronger effect = lower value | binding response (% of control), % at 10 µM | 5,900 tested, 1.8% active | AID 1894, 2009;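 active means binding response below 72% of control, or above a set upper limit, though filed actives all read lower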;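 further: 100% = DMSO only wells and 0% = binding blocked by excess unlabeled MEK5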
# * hit, by the source's call; . = no result given; [ ] = another dose, or the depositor's remark. An excerpt weighted towards active compounds, which were near 2.5% of everything screened.
SMILES,MEKK3 PB1 HTS,MEKK2 WT-MEK5,GRK2 inh,MEKK2 mut-MEK5,MEKK2wt confirm,MEKK2mut-MEK5,MEKK3-MEK5 inh
O=[N+]([O-])c1cc2c(cc1CN1CCN(CCOCCO)CC1)OCO2,112,149*,1,23,99,-1,99
O=[N+]([O-])c1cccc(S(=O)(=O)N/N=C/c2ccc(O)cc2)c1,100,98,1,0,.,.,.
N#C/C(=C\c1cn(Cc2ccc(F)cc2)c2ccccc12)C(=O)NCc1ccco1,129*,103,0,0,97,-3,100
Cc1ccc(-c2csc(NC(=O)C[n+]3cc(-c4ccc(C)cc4)n4c3CCC4)n2)cc1,104,141*,.,3,207*,63,109
O=C(Nc1cccnc1)c1cc(F)c(F)cc1Cl,1.0*[inhibitor],1.0*[inhibitor],0,-68,109,3,96
Cc1sc(NC(=O)CSc2nnc(C(C)C)n2C)c(C#N)c1C,106,104,0,3,.,.,.
CC(C)(C)n1ncc2c(=O)n(Cc3c(F)cccc3Cl)cnc21,100,98,0,0,.,.,.
CCOc1cc(/C=C2\CN(C)C/C(=C\c3ccc(O)c(OCC)c3)C2=O)ccc1O,98,99,0,7,.,.,.
CCOc1ccc(OCC(=O)Nc2ccc(OC)cc2[N+](=O)[O-])cc1,37*[inhibitor],51,0,-22,101,1,101
O=C(O)/C=C/C(=O)NCC1CCC(CNC(=O)/C=C/C(=O)O)CC1 (stereo not drawn),99,98,0,1,.,.,.
CCCn1c(SCC(=O)Nc2sc(C)c(C)c2C#N)nnc1C(C)C,124*,116,1,6,104,5,105
O=c1c(Cl)c(Cl)cnn1-c1ccccc1,133*,108,.,1,103,3,100
CCOC(=O)CCCNC(=O)COC(=O)CCC(=O)c1ccc(F)cc1,2.0*[inhibitor],2.0*[inhibitor],0,-20,96,0,100
Cc1occc1C(=O)NNC(=O)c1ccc(F)cc1,0.0*[inhibitor],-1.0*[inhibitor],0,-17,104,2,103
N#C/C(=C(/O)COC(=O)c1ccc(C#N)cc1)c1nc2ccccc2s1,94,-1.0*[inhibitor],1,0,96,1,98
Cc1ccc2nc(/C(C#N)=C\c3ccc(N4CCOCC4)o3)[nH]c2c1,103,46*[inhibitor],0,26*,112,12,108
CC(=O)n1cc([C@@H]2C=C(C(=O)NCc3ccccc3)O[C@H](OCc3ccc(CO)cc3)C2)c2ccccc21,98,91,1,1,.,.,.
Cc1ccccc1NCC(=O)N/N=C\C=C\c1cccc([N+](=O)[O-])c1,102,98,3,0,.,.,.
COc1ccc2oc(C(=O)N3CCN(C(=O)c4ccco4)CC3)c(C)c2c1,.,.,1,.,.,.,.
Cc1nc(Nc2ccccc2)sc1C(=O)c1ccccc1,97,100,0,-5,.,.,.
Cc1nn2c(N3CCCC3)c3c(nc2c1-c1ccccc1)CCC3,37*[inhibitor],30*[inhibitor],1,-13,96,2,103
Oc1[nH]c2ccccc2c1N=NC(=S)NCCc1ccccc1,130*,102,1,0,94,-7,96
O=C(C1CCCO1)N1CCN(Cc2nc3ccccc3c(=O)[nH]2)CC1 (stereo not drawn),101,99,1,-1,.,.,.
